Screening data from PubChem.
Mtb hypoxia inh: Mtb hypoxia fluorescent reporter inhibition; M. tuberculosis hypoxia-regulated fluorescent reporter, fluorescence; fluorescence inhibition, % (concentration not given with the values); 300,000 compounds, 0.1% hits; in the data active means fluorescence inhibition mostly above about 23%, no sharp cut-off; inactive means mostly below about 17%
PfHsp40 yeast: compounds rescuing yeast from Plasmodium falciparum HSP40 toxicity | S. cerevisiae expressing PfHsp40, growth rescue, ATP luminescence | growth rescue, % at 12.5 µM | 340,000 compounds, 0.68% hits | AID 504582; in the data active means growth rescue above about 28%, passing the limit was not always enough; inconclusive means no clear call, values can overlap the other calls;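 further: yeast W303a lacking pdr1 and pdr3 grown in galactose medium; growth measured after three days at 30 °C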
SSB-PriA inh: blocks PriA binding to SSB C-terminal tail | inhibition, % at 33 µM | AlphaScreen SSBct-PriA binding, biotinylated peptide | 430,000 compounds, 0.6% hits; in the data active means inhibition mostly above about 37%, no sharp cut-off; inactive means mostly below about 20%
DUSP3 inh: DUSP3 (human) phosphatase inhibition; P51452; recombinant VHR phosphatase, pNPP absorbance; inhibition, % at 13.3 µM; 290,000 compounds, 0.52% hits; in the data active means inhibition above about 50%
Target sequence (P51452 whole entry, looked up): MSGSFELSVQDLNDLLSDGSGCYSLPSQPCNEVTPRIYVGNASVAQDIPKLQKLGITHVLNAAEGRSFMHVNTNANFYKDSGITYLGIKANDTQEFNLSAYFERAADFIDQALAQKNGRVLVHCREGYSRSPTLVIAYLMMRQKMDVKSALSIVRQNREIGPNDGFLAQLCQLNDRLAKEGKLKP
Sa ugtP lethal: growth inhibition of S. aureus ugtP deletion strain. S. aureus RN4220 ugtP deletion, OD600 growth, 16 h. growth inhibition, % (test concentration not listed). 330,000 compounds, 0.54% hits. AID 1259309; in the data active means growth inhibition above about 68%
RN4220 kill: kills Staphylococcus aureus RN4220 | S. aureus RN4220 growth, OD600, 16 h | inhibition, % (concentration not given with the values) | 330,000 compounds, 0.33% hits | AID 1259311; in the data active means inhibition above about 85%
A number is an active result; – = inactive; ? = inconclusive; · = no result shown; + = active, no number; ! = not active in a repeat. Shown are actives, neighbours in structure and some others; about 1.8% of the full set was active somewhere.

SMILES | Mtb hypoxia inh | PfHsp40 yeast | SSB-PriA inh | DUSP3 inh | Sa ugtP lethal | RN4220 kill
COc1cc(-c2nc3ccccn3c2NCc2ccccc2)ccc1SC1CCCCC1 | – | ? | – | · | – | –
Cc1ccc2nc(/C(C#N)=C\c3ccc(N4CCOCC4)o3)[nH]c2c1 | · | – | – | – | – | –
O=C(O)C(=NNC(=O)c1ccc(Cl)cc1)c1ccccc1 | – | · | – | · | – | –
CCN(CC)CCN(C(=O)c1ccc(C(=O)c2ccccc2)cc1)c1nc2cc3c(cc2s1)OCO3 | – | – | 41 | – | – | –
CC(=O)c1c(C)n([O-])c2ccc(C)cc2[n+]1=O | 64 | – | – | – | – | –
CCC(C)NC(=O)c1ccc2c(c1)S(=O)(=O)c1ccccc1C2=O (stereo unspecified) | – | – | – | 56 | – | –
CN(C)c1ccc(CNCCC(Cc2ccccc2)c2ccco2)cc1 (stereo unspecified) | – | – | 57 | – | – | –
CCOc1ccc(C2C=C(c3ccc(C)cc3)Nc3ncnn32)cc1 (stereo unspecified) | · | · | · | – | · | ·
COC(=O)c1[nH]c2c(c1C)C(=O)CC(c1cc(OC)c(OC)c(OC)c1)C2 (stereo unspecified) | – | – | – | 52 | – | –
CS(=O)(=O)c1ccc([C@@H](O)[C@@H](CO)NC(=O)C(Cl)Cl)cc1 | · | – | – | · | · | ·
COc1cccc(NC(=O)CN(C)C(=O)c2ccccc2OCC(=O)Nc2cccc(C(F)(F)F)c2)c1 | – | – | – | · | – | –
CCOC(=O)[C@@H]1[C@H]2COc3cc(OC)ccc3[C@H]2N2C(=O)N(c3ccc(C(F)(F)F)cc3)C(=O)[C@]12C | · | 193 | – | · | · | ·
CCC(C)C(=O)Nc1nc(C)c(-c2csc(Nc3cc(Cl)ccc3OC)n2)s1 (stereo unspecified) | – | – | – | – | – | –
CCC(=O)Oc1ccc(C2NC(=O)c3ccccc3O2)cc1OC (stereo unspecified) | – | – | – | 60 | – | –
CC(C)(C)C(=O)Nc1ccc(C(=O)NCCNC(=O)NC2CCCCC2)cc1 | · | · | – | · | · | ·
COC(=O)C1=C(c2ccc(OC(F)(F)F)cc2)C[C@@H]2CC[C@H]1N2C(=O)N1CCC(C)CC1 | · | 41 | – | · | · | ·
COc1ccc(C2(CNC(=O)Nc3cccs3)CCCC2)cc1 | · | · | – | · | · | ·
O=C(Cc1ccccc1Cl)NCC(c1ccco1)N1CCOCC1 (stereo unspecified) | · | · | – | · | · | ·
O=C(NC[C@H]1CCCN1c1nccs1)c1c[nH]c2ccccc12 | · | · | – | · | · | ·
O=C(COC(=O)c1ccc([N+](=O)[O-])o1)Nc1ccc(Br)cc1F | – | ? | – | · | – | –
Cc1cc(C)c(C)c(S(=O)(=O)N2C(=S)NC(=O)C2Cc2ccccc2)c1C (stereo unspecified) | · | · | – | · | · | ·
Cc1ccc(CNc2nccn(-c3cccc(Cl)c3C)c2=O)cc1 | · | · | 46 | · | · | ·
CCOC(=O)c1ccccc1NC(=O)c1nnn(-c2ccccc2F)c1-c1ccncc1 | · | · | – | · | · | ·
CC(C)(O)C(O)COc1c2ccoc2cc2oc(=O)ccc12 (stereo unspecified) | – | – | 40 | – | – | –
CCn1cc(/C=c2/sc3n(c2=O)C2c4ccccc4OC(C)(N=3)C2C(=O)OC)c(C)n1 (stereo unspecified) | · | – | · | 53 | · | ·
SMILES | Mtb hypoxia inh | PfHsp40 yeast | SSB-PriA inh | DUSP3 inh | Sa ugtP lethal | RN4220 kill
O=C(NC1CCCc2c1cnn2-c1ccc(F)cc1F)c1csnn1 (stereo unspecified) | – | – | – | 54 | – | –
Cc1ccc(-c2nc(CSc3nc(C(F)(F)F)cc(=O)[nH]3)c(C)o2)cc1 | · | · | – | · | · | ·
c1ccc(CNc2nc(-c3ccccn3)nc3ccccc23)cc1 | – | – | 64 | · | – | –
CC(C)C(=O)NNC(=O)c1ccc(=O)n(Cc2ccc(Cl)cc2)c1 | · | · | – | · | · | ·
CCCC(=O)Nc1cc(C)nn1-c1nc(CC)cc(=O)[nH]1 | · | · | – | · | · | ·
CN(C)CCCNC(=O)C[C@H]1C[C@H](C(=O)N2CCCCC2)[C@@]2(CCc3ccccc3)c3[nH]c4cc(-c5ccco5)ccc4c3CCN2C1=O | – | – | 46 | · | – | –
CCOc1ccc(-c2ccc(/C=C3/C(=N)N4C(C)=CSC4=NC3=O)o2)c([N+](=O)[O-])c1 | – | – | – | – | 100 | –
COc1cc(C#Cc2c(-c3cncn3C)n(C)c3ccc(Br)cc23)cc(OC)c1 | – | ? | – | · | 99 | 99
CC(=O)Nc1ccc(C(=O)NCCNC(=O)Cc2cccs2)cc1 | · | · | – | · | · | ·
C=CCNC(=S)Nc1sc2c(c1C(=O)OCC)CC(C(C)C)OC2 (stereo unspecified) | – | – | 60 | – | – | –
O=C(C1=C[C@@H](c2ccc(Br)cc2)C[C@@H](OCCCCO)O1)N1CCN(Cc2ccc3c(c2)OCO3)CC1 | · | – | – | – | · | ·
CC(=O)OC1C2C(CC(C)C3C=CC(=O)[C@]31C)OC(=O)C2C (stereo partly specified) | – | · | · | · | – | –
CCCCCNC(=O)CCCCn1c(=O)[nH]c2cc(OCC)c(OCC)cc2c1=O | – | – | – | 51 | – | –
COC(C)(C)C(O)COc1c2ccoc2cc2oc(=O)ccc12 (stereo unspecified) | – | · | · | · | – | –
O=C(c1csc(Nc2ccccc2)n1)N1CCN(Cc2ccc3c(c2)OCO3)CC1 | · | · | + | · | · | ·
Cn1cnnc1SCc1ccc(O)c2ncccc12 | · | · | 125 | · | · | ·
c1ccc(CSc2n[nH]c(-c3ccccn3)n2)cc1 | · | · | 59 | · | · | ·
Cc1ccc([N+](=O)[O-])cc1NC(=O)c1cccn(Cc2c(F)cccc2Cl)c1=O | · | · | – | · | · | ·
CN(C)c1ccc(S(=O)(=O)N2CCCCC2)cc1NC(=O)CCNC(=O)c1ccccc1Cl | 23 | – | – | · | – | –
N#CC(N=Nc1ccccc1O)=NNc1ccccc1O | – | · | · | · | – | –
O=c1c(NCc2ccc(Cl)cc2)nccn1-c1cccc(C(F)(F)F)c1 | · | · | 54 | · | · | ·
Oc1cccc(C(Nc2nccs2)c2ccc3cccnc3c2O)c1 (stereo unspecified) | – | 215 | – | – | – | –
Cc1ccc(C(c2cc(Cl)c3cccnc3c2O)N2CCN(C)CC2)cc1 (stereo unspecified) | · | 61 | – | – | · | ·
Cc1ccc(C2=CC(c3ccc(C)cc3)n3ncnc3N2)cc1 (stereo unspecified) | – | 69 | – | · | – | –
CCCN1CCCc2cc(CCNS(=O)(=O)c3cc(F)ccc3F)ccc21 | · | · | 68 | · | · | ·
SMILES | Mtb hypoxia inh | PfHsp40 yeast | SSB-PriA inh | DUSP3 inh | Sa ugtP lethal | RN4220 kill
NS(=O)(=O)OCC(Cc1ccccc1)N1C(=O)c2ccccc2C1=O (stereo unspecified) | – | 75 | – | – | – | –
COc1ccc(Cl)c2sc(N(CCN(C)C)C(=O)c3cc(C)on3)nc12 | · | · | – | · | · | ·
N#CC(C#N)=Cc1ccc(O)c(O)c1 | – | – | – | · | – | –
COCCNC(=O)Cc1cn(Cc2ccc(Cl)cc2)c2ccccc12 | · | · | – | · | · | ·
CC1CCCN(c2oc(-c3cccc4ccccc34)nc2C#N)C1 (stereo unspecified) | – | – | – | – | – | –
O=C(NN=Cc1ccc(F)cc1)c1c(O)c2ccccc2[nH]c1=O | – | · | – | · | – | –
O=Cc1c(Cl)nc2ccccn12 | – | – | – | – | – | –
C=CCN1C(=O)/C(=C/c2ccc(OC(C)=O)c(OCC)c2[N+](=O)[O-])SC1=S | – | – | – | – | 100 | 99
CCOc1cc(CNCc2ccc(C(=O)O)cc2)ccc1OC | – | – | – | – | – | –
O=C(Cn1nc2ncccn2c1=O)Nc1ccc2c(c1)OCO2 | · | · | – | · | · | ·
CSc1cccc(NC(=O)Cn2cnc3c(-c4ccc(Cl)cc4)csc3c2=O)c1 | · | · | – | · | · | ·
c1ccc(-c2n[nH]c(-c3ccccn3)n2)nc1 | – | – | 93 | – | – | –
O=[N+]([O-])c1ccc(N2CCCCC2)c2ncccc12 | – | – | 51 | – | – | –
C=CCC1c2cccc(C(=O)O)c2C(=O)N1c1cccc(C)c1 (stereo unspecified) | – | 159 | – | – | – | –
COc1cc(NC(=O)CSc2ncc(-c3cccc(Cl)c3)o2)cc(OC)c1OC | · | · | – | · | · | ·
O=C(NCCCn1nc(-c2ccco2)ccc1=O)c1ccc(F)cc1F | · | · | – | · | · | ·
